Here are results for 25 compounds from PubChem BioAssay (Tox21).

A short description of experiment [1]: A CellTox Green Cytotoxicity Assay to monitor cytotoxicity in HEK293 cells - 40 hour (AID 1224871). Note: nearly all actives have a fitted effect of over 45% in size. Note: potency is the fitted concentration of half-maximal effect. In short, it runs like this: (§1)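 Cells (HEK293, 600/well) and dye reagent are dispensed together. After 5 h at 37 C, 23 nL compound is pinned in. Plates stay at 37 C for 40 h with fluorescence read at 0h, 8h, 16h, 24h, 32h and 40h.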
A short description of experiment [2]: qHTS RealTime-Glo MT Cell Viability Assay in HEK293 cells - 16 hour (AID 1224872). Note: nearly all actives have a fitted effect of over 50% in size. Note: potency is the fitted concentration of half-maximal effect. Put shortly: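 HEK293 cells seeded with NanoLuc/prosubstrate reagent, rested 5 h at 37 C, then dosed and kept at 37 C up to 40 h. Nonlytic real-time luminescence from viable cells read at 0, 8, 16, 24, 32 and 40 h.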
(In general: Quantitative high-throughput screening tests each substance at several concentrations.)

A short description of experiment [3]: qHTS RealTime-Glo MT Cell Viability Assay in HepG2 cells - 8 hour (AID 1224873). Note: nearly all actives have a fitted effect of over 55% in size. Put shortly: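 Real-time viability: cells seeded at 600 per well together with NanoLuc and cell-permeant prosubstrate, compounds added after 5 h incubation. Luminescence tracked at 0, 8, 16, 24, 32 and 40 h of exposure.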
A short description of experiment [4]: A CellTox Green Cytotoxicity Assay to monitor cytotoxicity in HEK293 cells - 24 hour (AID 1224875). Note: nearly all actives have a fitted effect of over 45% in size. Note: potency is the fitted concentration of half-maximal effect. In short, it runs like this: as §1
Experiment [5] in a line: A CellTox Green Cytotoxicity Assay to monitor cytotoxicity in HepG2 cells - 16 hour (AID 1224876). Note: nearly all actives have a fitted effect of over 45% in size. Note: potency is the fitted concentration of half-maximal effect. Put shortly: (§2)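 Cells and non-lytic dye reagent are dispensed together (600 HepG2 cells/well) and incubated 5 h before DMSO compound transfer. Kinetic fluorescence is then recorded in the same wells during 40 h at 37 C.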
The nature of experiment [6]: qHTS RealTime-Glo MT Cell Viability Assay in HepG2 cells - 32 hour (AID 1224877). Note: nearly all actives have a fitted effect of over 55% in size. Note: potency is the fitted concentration of half-maximal effect. Put shortly:
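HepG2 cells (600/well) were dispensed with RealTime-Glo reagents, incubated 5 h at 37 °C, then treated with compounds in DMSO for up to 40 h. Nonlytic NanoLuc luminescence reflecting viable cells was read at each stated time point.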

A short description of experiment [7]: A CellTox Green Cytotoxicity Assay to monitor cytotoxicity in HepG2 cells - 24 hour (AID 1224878). Note: nearly all actives have a fitted effect of over 45% in size. Note: potency is the fitted concentration of half-maximal effect. In short, it runs like this: as §2
Experiment [8] in a line: qHTS RealTime-Glo MT Cell Viability Assay in HEK293 cells - 0 hour (AID 1224880). Note: nearly all actives have a fitted effect of over 45% in size. Note: potency is the fitted concentration of half-maximal effect. Put shortly:
(§3)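 Real-time viability in HEK293: signal arises when living cells convert a prosubstrate for NanoLuc in the medium, so luminescence tracks viable cell number. Compound (23 nL, DMSO) added 5 h post-seeding; kinetic reads at 0–40 h, 37 C.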

Experiment [9] is described as follows: A CellTox Green Cytotoxicity Assay to monitor cytotoxicity in HepG2 cells - 40 hour (AID 1224879). Note: nearly all actives have a fitted effect of over 40% in size. Note: potency is the fitted concentration of half-maximal effect. Put shortly:
as §2

A short description of experiment [10]: qHTS RealTime-Glo MT Cell Viability Assay in HEK293 cells - 40 hour (AID 1224874). Note: nearly all actives have a fitted effect of over 50% in size. Note: potency is the fitted concentration of half-maximal effect. The note with it: RealTime-Glo luminescence; max response: active compounds read low. Put shortly: as §3

“And” between values parts separate entries of the source, which are not always exact repeats. Identical values can stand only once. Results filed as inconclusive are left out. Unmarked numbers belong to inactive results. The source made the active and inactive calls. Calls come from the whole dose curve; as a rule, active = well fitted curve in the direction sought with a large enough effect in the repeat runs; inconclusive = weak or mixed curves; inactive = no such curve, though single readings can be large; an effect the other way counts as inactive or inconclusive.
% is set by controls: 0 for no effect and ±100 for the full control effect.

With `O=C(O)c1ccc(-n2nc(-c3ccccc3O)nc2-c2ccccc2O)cc1`, the Potency result in experiment [1], in experiment [2], in experiment [3], in experiment [4], in experiment [5] and in [6] was “inactive” throughout. In addition, the Potency result in [7] and in [8] was “inactive” in each case.
With `COc1cc(Cl)c(OC)cc1N`, the Potency entry in [1], in [2], in [3], in experiment [5], in [6] and in experiment [7] was “inactive” throughout. The Potency entry in experiment [9] and in experiment [8] was “inactive” throughout.
As for `CCN(CC)CCNc1ccc(CNC=O)c2sc3ccc(OC)cc3c(=O)c12`, the Potency in [1] was 19.5 µM (active); in [2], 27.5 µM (active); in experiment [10], 8.71 µM (active); in experiment [6], 19.5 µM (active). The Potency result in [4], in experiment [5], in experiment [7] and in experiment [8] was “inactive” in each case.
With `Cc1c(N)cccc1[N+](=O)[O-]`, the Potency result in [1], in [2], in experiment [3], in experiment [4], in experiment [5] and in experiment [7] was “inactive” in each case. Moreover, the Potency result in [8] is “inactive”.
Turning to `O=C(Nc1ccccc1)c1ccccc1O`, the Potency entry in [1], in experiment [2], in [3], in [4], in experiment [5] and in [7] was “inactive” in each case. Further, in experiment [8], the Potency result is “inactive”.
As to `C/C=C/C=C/CO`, the Potency entry in [1], in experiment [2], in experiment [3], in [4], in experiment [5] and in experiment [7] was “inactive” throughout. For the same compound, the Potency result in [8] is “inactive”.
With `C/C=C(/C(=C/C)c1ccc(OC(C)=O)cc1)c1ccc(OC(C)=O)cc1`, the Potency result in experiment [1], in [2], in experiment [3], in experiment [4], in experiment [5] and in experiment [7] was “inactive” throughout. In addition, the Potency entry in experiment [9] and in experiment [8] was “inactive” throughout.
For `CCCCCC[C@@H](O)C/C=C\CCCCCCCC(=O)OC`, the Potency result in experiment [1], in experiment [2], in [3], in experiment [4], in experiment [5] and in experiment [6] was “inactive” throughout. The Potency entry in [7] and in experiment [8] was “inactive” in each case.
For the compound `O=C(Nc1ccc(S(=O)(=O)N2CCOCC2)cc1)c1cc(Cl)ccc1NS(=O)(=O)c1ccc(Cl)s1`, the Potency in experiment [1] is 21.3 µM (active); in [4] it was 23.9 µM (active); in experiment [5], 26.8 µM (active); in experiment [8], 10.7 µM (active). For the same compound, the Potency entry in experiment [2] was “inactive”. Moreover, the max response in experiment [10] is -14.7%.
In the case of `Nc1ncn([C@H]2C[C@H](O)[C@@H](CO)O2)c(=O)n1`, the Potency result in experiment [1], in experiment [2], in experiment [3], in experiment [4], in experiment [5] and in experiment [7] was “inactive” throughout. In addition, in [8], the Potency entry is “inactive”.
Take `Cc1oc(-c2ccccc2)nc1CCOc1cccc2c1ccn2CCC(=O)O`: the Potency entry in experiment [1], in experiment [2], in experiment [3], in experiment [4], in [5] and in experiment [7] was “inactive” each time. Besides, the Potency entry in experiment [8] was “inactive”.
Regarding `COc1ccnc(CS(=O)c2nc3ccc(OC(F)F)cc3[nH]2)c1OC` (configuration not stated), the Potency entry in experiment [1], in experiment [2], in experiment [3], in experiment [4], in experiment [6] and in experiment [7] was “inactive” throughout. The Potency result in experiment [9] and in [8] was “inactive” in each case.
With `CNC(=O)CN(CCN(CCN(CC(=O)[O-])CC(=O)NC)CC(=O)[O-])CC(=O)[O-].O.[Gd+3]`, the Potency result in experiment [1], in experiment [2], in experiment [3], in experiment [5], in experiment [6] and in experiment [7] was “inactive” each time. Besides, the Potency entry in [9] and in [8] was “inactive” throughout.
In the case of `O=C1CCCCCCCCCCCC(=O)OCCO1`, the Potency in experiment [1] is 54.9 µM (active). Moreover, the Potency entry in [2], in [3], in experiment [4], in experiment [5], in [6] and in [8] was “inactive” in each case.
As for `CCCCCCOC(=O)NC(=N)c1ccc(NCc2nc3cc(C(=O)N(CCC(=O)OCC)c4ccccn4)ccc3n2C)cc1`, the Potency result in experiment [1] and in experiment [5] was “inactive” throughout. Also, the Potency in experiment [2] is 9.52 µM (active); in experiment [10], 10.7 µM (active); in experiment [7], 23.9 µM (active); in [9] it was 23.9 µM (active).
On to `O=C(O)c1nc(Cl)c(Cl)c(Cl)c1Cl`, for which the Potency entry in experiment [1], in experiment [2], in experiment [3], in experiment [5], in [6] and in [7] was “inactive” in each case. The Potency result in experiment [9] and in [8] was “inactive” each time.
As for `O=C(O)c1ccccc1Cl`, the Potency entry in experiment [1], in experiment [2], in [3], in experiment [4], in experiment [5] and in [7] was “inactive” throughout. The Potency entry in experiment [8] is “inactive”.
Consider `CCO[C@H](Cc1ccc(OCCc2ccc(OS(C)(=O)=O)cc2)cc1)C(=O)O`, for which the Potency result in experiment [1], in experiment [2], in [3], in experiment [4], in [6] and in experiment [7] was “inactive” each time. Also, the Potency entry in [8] is “inactive”.
As for `C1CCCNCCC1`, the Potency result in experiment [1], in [2], in experiment [3], in [5], in experiment [6] and in experiment [7] was “inactive” throughout. In addition, the Potency result in experiment [9] and in experiment [8] was “inactive” throughout.
`C=CC(=O)OCCOCCOCCOCCOC(=O)C=C`: the Potency is 49.2 µM (active) and 48.5 µM (active) in experiment [1]; 43.2 µM (active) in [2]; 31.1 µM (active) and 19.3 µM (active) in [10]; 48.5 µM (active) in [6]; 24.7 µM (active) and 13.7 µM (active) in experiment [9]. Besides, the Potency result in experiment [4], in experiment [5], in experiment [7] and in experiment [8] was “inactive” throughout.
As for `C[C@@H]1C[C@H]2[C@@H]3CCC4=CC(=O)C=C[C@]4(C)[C@@]3(F)[C@@H](O)C[C@]2(C)[C@@]1(O)C(=O)COC(=O)c1ccncc1`, the Potency entry in experiment [1], in [2], in experiment [3], in [4], in [5] and in experiment [6] was “inactive” in each case. Besides, the Potency entry in experiment [9] is “inactive”. The Potency in experiment [8] is 3.01 µM (active).
Turning to `CC(=O)OC[C@H]1O[C@@H](n2ncc(=O)[nH]c2=O)[C@H](OC(C)=O)[C@@H]1OC(C)=O`, the Potency entry in experiment [1], in [2], in [3], in experiment [4], in experiment [5] and in [6] was “inactive” each time. Also, the Potency entry in [7] and in experiment [8] was “inactive” each time.
In the case of `CCOC(=O)C(F)(F)F`, the Potency entry in [1], in experiment [2], in experiment [3], in experiment [4], in [5] and in experiment [7] was “inactive” each time. The Potency entry in experiment [9] and in experiment [8] was “inactive” in each case.
Take `C[N+]1(CC2COC(c3ccccc3)(C3CCCCC3)O2)CCCCC1` (configuration not stated): the Potency entry in experiment [1], in experiment [2], in [3], in experiment [4], in experiment [5] and in experiment [7] was “inactive” each time. In addition, the Potency entry in experiment [9] and in [8] was “inactive” throughout.
Take `COc1cc2c(cc1OC)C(C(C(=O)N(CCc1ccc(OC)c(OC)c1OC)CCc1ccc(OC)c(OC)c1OC)c1ccccc1)=NCC2` (configuration not stated): the Potency entry in experiment [1], in experiment [4], in [5] and in experiment [9] was “inactive” each time. The Potency was 3.01 µM (active) in [2] and 3.38 µM (active) in experiment [10].
